This passage reports growth results from PubChem BioAssay (NCI).

Some test systems named below: EKVX NSCLC; SN12C renal; UO-31 renal; TK-10 renal; ACHN renal; CAKI-1 renal; CCRF-CEM leukemia; MOLT-4 leukemia; SR leukemia; A498 renal.
Experiment in all cases: NCI-60 one-dose screen, 48 h (100 = growth as untreated, 0 = no growth, -100 = all killed)
What all share (conditions): 10 µM

The structures appear in SMILES notation. Compounds without any hit were thinned out: in the full panel of roughly 83,000, 20% have a hit.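 Plates (96-well) were seeded with cells, treated with compound at one concentration, and incubated for 48 hours before percent growth was determined.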 Values without a mark were called inactive. The source made the active and inactive calls. The calls were made as follows: active = growth percent below 10; inactive = the rest.

`O=c1[nH]c2ccc(Cl)cc2c2ccccc12`: the growth in the assay with EKVX NSCLC is 41.8%; with SN12C renal it was 87.8%; in the assay with UO-31 renal it was 20.2%; in the assay with TK-10 renal, 81%; with ACHN renal, 48.9%; in the assay on CAKI-1 renal, 43.2%. The growth in the assay on CCRF-CEM leukemia is 99.3%; in the assay on MOLT-4 leukemia, 119%; in the assay on SR leukemia, 75.4%.
As for `Cc1cn(C2CCCCO2)c(=O)nc1NO` (stereo not given), the growth in the assay on EKVX NSCLC is 92.9%; in the assay on SN12C renal it was 103%; in the assay on UO-31 renal, 101%; in the assay with TK-10 renal, 103%; in the assay on ACHN renal, 110%; with CAKI-1 renal, 108%. The growth in the assay on CCRF-CEM leukemia is 102%; in the assay on MOLT-4 leukemia it was 99.1%; in the assay with SR leukemia, 116%.
For the molecule `O=C1c2ccc3c4c(ccc(c24)C(=O)N1CCNCc1ccccc1)C(=O)N(CCNCc1ccccc1)C3=O`, the growth in the assay with EKVX NSCLC was -65.6% (active); with SN12C renal, -47.3% (active); with UO-31 renal, -59% (active); with TK-10 renal, 63.4%; in the assay with ACHN renal, 85.4%; in the assay on CAKI-1 renal it was -56.2% (active). In addition, the growth was -6.55% (active) with CCRF-CEM leukemia, -9.12% (active) in the assay with MOLT-4 leukemia and -8.22% (active) with SR leukemia.
As to `N#CCCN(NC(=O)OCc1ccccc1)C(=O)OCc1ccccc1`, the growth was 91.8% in the assay with EKVX NSCLC; 106% in the assay with SN12C renal; 80.7% in the assay on UO-31 renal; 120% in the assay on TK-10 renal; 102% with ACHN renal; 88.4% in the assay with CAKI-1 renal. Besides, the growth with CCRF-CEM leukemia is 99%; in the assay with MOLT-4 leukemia, 97.1%; in the assay on SR leukemia it was 107%.
For the molecule `CCOC(=O)c1ccc(NC(=O)Nc2ncc(Cl)cc2Cl)cc1`, the growth in the assay on EKVX NSCLC is 111%; in the assay with SN12C renal it was 86.8%; in the assay with UO-31 renal, 96.4%; in the assay on TK-10 renal, 108%; in the assay with ACHN renal it was 107%; with A498 renal, 91.9%. Besides, the growth in the assay with CCRF-CEM leukemia was 81.7%; in the assay on MOLT-4 leukemia, 93.2%; with SR leukemia it was 95.9%.
Turning to `CCCCCCNC(=O)Oc1ccc(/C(=C(/CC)Cc2ccccc2)c2ccc(OCCN3CCCCC3)cc2)cc1`, the growth in the assay with EKVX NSCLC is 85.1%; with SN12C renal, 80.7%; in the assay on UO-31 renal, 60.4%; in the assay with TK-10 renal, 93.7%; in the assay with ACHN renal, 100%; with CAKI-1 renal it was 96.9%. Also, the values for the growth in the assay with CCRF-CEM leukemia, with MOLT-4 leukemia and with SR leukemia were 66.7%, 55.2% and 0.769% (active), respectively.
On to `O=C(CSSCC(=O)c1ccc(Cl)cc1)c1ccc(Cl)cc1`, for which the growth with EKVX NSCLC is 91.4%; with SN12C renal, 79.1%; with UO-31 renal it was 86.4%; in the assay with TK-10 renal it was 41.3%; in the assay with ACHN renal it was 82.1%; in the assay on CAKI-1 renal, 96.5%. Also, the results for the growth in the assay with MOLT-4 leukemia and in the assay on SR leukemia were 13.9% and 18.7%, respectively.
`O=C1/C(=C/c2ccc(Cl)cc2)SC(=Nc2ccc(Cl)cc2)N1Cc1nc2ccccc2[nH]1`: the growth with EKVX NSCLC was 64.5%; with SN12C renal, 79.3%; in the assay on UO-31 renal, 37.5%; in the assay on TK-10 renal, 104%; in the assay with ACHN renal, 91.9%; in the assay on CAKI-1 renal, 8.38% (active). Also, the growth in the assay on MOLT-4 leukemia was 57.3%.
On to `CCCCOC(=O)Oc1ccc(C(=O)Oc2ccc(OCC)cc2)cc1`, for which the growth in the assay with EKVX NSCLC is 98%; in the assay on SN12C renal, 95.3%; in the assay on UO-31 renal, 85.6%; with TK-10 renal, 117%; in the assay on ACHN renal, 90.2%; in the assay on CAKI-1 renal, 87.1%. Further, the figures for the growth in the assay on CCRF-CEM leukemia, with MOLT-4 leukemia and in the assay on SR leukemia were 8.77% (active), 111% and 107%, respectively.
For the molecule `O=C(N/N=C/c1ccccc1O)C(O)(c1ccccc1)c1ccccc1`, the growth in the assay on EKVX NSCLC was 20%; with SN12C renal, 66.3%; with UO-31 renal it was 23.7%; in the assay with TK-10 renal it was 53.9%; in the assay with ACHN renal, 35.5%; with CAKI-1 renal it was 23%. In addition, the growth in the assay on CCRF-CEM leukemia was 24.7%; in the assay on MOLT-4 leukemia it was 31.2%; in the assay on SR leukemia, 42.6%.
Turning to `O=C(N/N=C\c1cc(Cl)ccc1[N+](=O)[O-])c1ccco1`, the growth is 106% with EKVX NSCLC; 99.8% with SN12C renal; 104% in the assay with UO-31 renal; 128% in the assay with TK-10 renal; 105% in the assay with ACHN renal; 89.5% in the assay with CAKI-1 renal. Besides, the growth with CCRF-CEM leukemia was 102%; with MOLT-4 leukemia, 93.6%; with SR leukemia, 123%.
With `O=C(Cc1csc2nc(-c3ccc(Cl)cc3)cn12)N/N=C/c1ccccc1O`, the growth with EKVX NSCLC was 32.2%; with SN12C renal it was 61%; in the assay with UO-31 renal it was 27.2%; with TK-10 renal, 57.1%; with ACHN renal, 26.4%; in the assay with CAKI-1 renal, 34.5%. Moreover, the growth in the assay on MOLT-4 leukemia is 10.5%; with SR leukemia, -11.5% (active).
With `Cc1cc(N(CCCNc2ccnc3cc(Cl)ccc23)Cc2ccc3c(c2)OCO3)nc(N2CCCCC2)n1`, the growth was 2.19% (active) in the assay with EKVX NSCLC; 23.4% with SN12C renal; -61.9% (active) with UO-31 renal; -35.3% (active) in the assay with TK-10 renal; -37.7% (active) with ACHN renal; -18.8% (active) in the assay with A498 renal. Further, the results for the growth with CCRF-CEM leukemia, with MOLT-4 leukemia and in the assay with SR leukemia were -5.28% (active), -27.1% (active) and -41.7% (active), respectively.
For `CS(=O)(=O)Nc1cccc(-c2cc(-c3ccccc3Cl)c(C#N)c(N)n2)c1`, the growth was 27% with EKVX NSCLC; 51.6% with SN12C renal; 26% with UO-31 renal; 63.5% in the assay on TK-10 renal; 46.8% in the assay with ACHN renal; 16.1% in the assay on CAKI-1 renal. Moreover, the growth is 20.6% in the assay with CCRF-CEM leukemia and 23.9% with SR leukemia.
In the case of `COc1ccc(-c2cc(-c3ccc(N(C)C)cc3)c(C#N)c(N3CCCC3)n2)cc1`, the growth is 73.1% with EKVX NSCLC; 89.2% with SN12C renal; 81.7% in the assay with UO-31 renal; 85.4% in the assay with TK-10 renal; 98.5% in the assay on ACHN renal; 106% with A498 renal. Also, the values for the growth in the assay on CCRF-CEM leukemia, in the assay with MOLT-4 leukemia and with SR leukemia were 79.5%, 81.2% and 40.8%, respectively.
